Here are results for 1 sequence from PMC7862700, “An all-to-all approach to the identification of sequence-specific readers for epigenetic DNA modifications on cytosine”.

Common to all, as to assay: DAPPL (digital affinity profiling via proximity ligation, sequencing); 10 mM Tris-HCl pH 7.5, 50 mM NaCl, 1 mM DTT, 4% glycerol, room temperature, 30 min; GST-TFs on glutathione beads, 16-mer random dsDNA library, 0.1% formaldehyde crosslink after washing; high values mean tight binding
In one assay the target is T1, FEV (Homo sapiens, UniProt Q99581 1-238).
T1 sequence: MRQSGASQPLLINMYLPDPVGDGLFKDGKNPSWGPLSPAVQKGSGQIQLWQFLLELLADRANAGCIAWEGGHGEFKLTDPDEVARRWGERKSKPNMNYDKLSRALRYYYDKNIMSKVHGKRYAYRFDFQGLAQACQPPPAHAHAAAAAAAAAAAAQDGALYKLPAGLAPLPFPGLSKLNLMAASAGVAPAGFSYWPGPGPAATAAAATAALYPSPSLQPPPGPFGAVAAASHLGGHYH
The note with it: protein: recombinant; tags: N-terminal GST; dsDNA, one strand shown. An outline of the steps:
(§1)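 Yeast served to express human transcription factors as GST fusions, which were then captured on glutathione beads and labelled with DNA barcodes. Pooled with a tag-only sample, they were incubated with 200 nmole of a 16-mer random double-stranded DNA library for 30 min at room temperature in Tris/NaCl/DTT/glycerol buffer, washed, crosslinked with 0.1% formaldehyde, ligated by proximity, amplified by PCR and sequenced. Dividing each hexamer's read frequency for a factor by its frequency for the tag-only sample gives the binding signal.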

In a further assay the target is ETV5 (Homo sapiens, UniProt P41161 1-510). The note with it: protein: recombinant; tags: N-terminal GST; dsDNA, one strand shown. The gist of the method: as §1
Sequence of ETV5 (P41161 whole entry): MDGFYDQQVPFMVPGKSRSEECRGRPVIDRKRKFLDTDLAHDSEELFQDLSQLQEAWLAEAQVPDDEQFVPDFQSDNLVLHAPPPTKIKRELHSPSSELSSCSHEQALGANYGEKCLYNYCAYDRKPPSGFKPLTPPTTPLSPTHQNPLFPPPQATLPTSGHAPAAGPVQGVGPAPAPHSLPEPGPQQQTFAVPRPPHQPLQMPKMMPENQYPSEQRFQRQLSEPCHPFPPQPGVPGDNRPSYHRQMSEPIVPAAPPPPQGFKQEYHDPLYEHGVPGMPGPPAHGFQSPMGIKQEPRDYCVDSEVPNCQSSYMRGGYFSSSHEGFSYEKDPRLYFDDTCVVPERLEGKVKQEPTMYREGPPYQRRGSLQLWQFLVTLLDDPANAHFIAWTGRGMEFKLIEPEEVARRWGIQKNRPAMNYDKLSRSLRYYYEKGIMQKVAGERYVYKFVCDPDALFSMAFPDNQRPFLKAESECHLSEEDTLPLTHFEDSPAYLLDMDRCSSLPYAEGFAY
A further assay concerns the target HSF1 (Homo sapiens, UniProt Q00613 1-529). Conditions: protein: recombinant; tags: N-terminal GST; chain copies: 3; dsDNA, one strand shown. An outline of the steps: as §1
The target of the next assay is T2, SPIC (Homo sapiens, UniProt Q8N5J4 1-248).
T2 sequence: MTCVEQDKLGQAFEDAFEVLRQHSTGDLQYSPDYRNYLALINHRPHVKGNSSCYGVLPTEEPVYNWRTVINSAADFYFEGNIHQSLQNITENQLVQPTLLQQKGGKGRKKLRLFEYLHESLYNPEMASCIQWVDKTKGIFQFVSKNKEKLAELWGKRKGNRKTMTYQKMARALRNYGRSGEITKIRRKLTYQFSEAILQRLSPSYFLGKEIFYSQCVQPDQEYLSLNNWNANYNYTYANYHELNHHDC
Conditions: protein: recombinant; tags: N-terminal GST; dsDNA, one strand shown. An outline of the steps: as §1

The target in the next assay is ELF4 (Homo sapiens, UniProt Q99607 1-663). The note with it: protein: recombinant; tags: N-terminal GST; dsDNA, one strand shown. The gist of the method: as §1
Sequence of ELF4 (Q99607 whole entry): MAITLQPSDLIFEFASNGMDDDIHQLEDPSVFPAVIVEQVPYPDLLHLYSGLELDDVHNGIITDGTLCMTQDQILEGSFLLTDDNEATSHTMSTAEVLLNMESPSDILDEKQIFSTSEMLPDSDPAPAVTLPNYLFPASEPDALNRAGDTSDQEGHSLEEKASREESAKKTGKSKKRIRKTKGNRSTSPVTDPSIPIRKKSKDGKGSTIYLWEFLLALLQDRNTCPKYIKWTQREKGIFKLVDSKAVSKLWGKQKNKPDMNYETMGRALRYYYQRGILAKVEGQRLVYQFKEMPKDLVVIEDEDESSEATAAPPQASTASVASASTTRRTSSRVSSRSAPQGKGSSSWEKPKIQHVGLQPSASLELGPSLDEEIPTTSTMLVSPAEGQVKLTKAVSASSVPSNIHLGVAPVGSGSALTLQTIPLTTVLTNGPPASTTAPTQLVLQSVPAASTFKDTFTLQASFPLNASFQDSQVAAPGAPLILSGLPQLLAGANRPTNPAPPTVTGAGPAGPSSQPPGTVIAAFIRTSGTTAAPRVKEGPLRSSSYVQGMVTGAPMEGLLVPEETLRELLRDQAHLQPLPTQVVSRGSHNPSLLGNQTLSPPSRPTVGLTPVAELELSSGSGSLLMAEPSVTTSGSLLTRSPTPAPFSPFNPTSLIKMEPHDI
Another assay concerns the target T3, ELK4 (Homo sapiens, UniProt P28324-2 1-405).
T3 sequence: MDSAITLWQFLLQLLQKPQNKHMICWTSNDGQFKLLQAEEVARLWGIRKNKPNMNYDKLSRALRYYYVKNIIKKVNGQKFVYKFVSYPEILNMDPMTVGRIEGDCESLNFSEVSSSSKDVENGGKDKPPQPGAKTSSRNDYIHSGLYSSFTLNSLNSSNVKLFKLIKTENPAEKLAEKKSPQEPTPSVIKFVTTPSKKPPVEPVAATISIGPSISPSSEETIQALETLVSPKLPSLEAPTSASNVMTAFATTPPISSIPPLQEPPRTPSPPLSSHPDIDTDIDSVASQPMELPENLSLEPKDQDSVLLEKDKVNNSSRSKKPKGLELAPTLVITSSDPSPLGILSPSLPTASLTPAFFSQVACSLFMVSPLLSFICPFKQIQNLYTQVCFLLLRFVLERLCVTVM
Conditions: protein: recombinant; tags: N-terminal GST; dsDNA, one strand shown. An outline of the steps: as §1

For a further assay, the target named is T4, ETV2 (Homo sapiens, UniProt O00321 1-342).
T4 sequence: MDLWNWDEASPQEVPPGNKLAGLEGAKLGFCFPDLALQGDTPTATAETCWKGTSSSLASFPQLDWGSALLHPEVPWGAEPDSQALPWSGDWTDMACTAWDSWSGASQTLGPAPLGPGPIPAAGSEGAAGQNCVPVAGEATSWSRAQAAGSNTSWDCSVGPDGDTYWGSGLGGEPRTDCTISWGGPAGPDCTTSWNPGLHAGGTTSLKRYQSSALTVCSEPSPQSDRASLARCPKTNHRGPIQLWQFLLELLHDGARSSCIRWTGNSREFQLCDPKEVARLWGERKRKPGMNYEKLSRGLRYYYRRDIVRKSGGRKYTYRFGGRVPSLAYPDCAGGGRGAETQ
The note with it: protein: recombinant; tags: N-terminal GST; dsDNA, one strand shown. The gist of the method:
as §1

A further assay concerns the target T5, ELF3 (Homo sapiens, UniProt P78545 1-371).
T5 sequence: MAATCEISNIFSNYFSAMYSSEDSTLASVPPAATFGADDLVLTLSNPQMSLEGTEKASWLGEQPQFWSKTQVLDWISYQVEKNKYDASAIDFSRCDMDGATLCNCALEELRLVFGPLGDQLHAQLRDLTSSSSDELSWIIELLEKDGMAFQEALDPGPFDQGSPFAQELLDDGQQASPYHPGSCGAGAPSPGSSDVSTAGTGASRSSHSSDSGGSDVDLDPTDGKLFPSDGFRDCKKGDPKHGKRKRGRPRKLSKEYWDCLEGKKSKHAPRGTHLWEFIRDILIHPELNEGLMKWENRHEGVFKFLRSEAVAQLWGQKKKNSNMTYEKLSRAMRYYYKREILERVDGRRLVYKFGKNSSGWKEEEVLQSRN
Conditions: protein: recombinant; tags: N-terminal GST; dsDNA, one strand shown. An outline of the steps: as §1

A further assay deals with CRX (Homo sapiens, UniProt O43186 1-299). The note with it: protein: recombinant; tags: N-terminal GST; dsDNA, one strand shown. The gist of the method:
as §1

The next assay addresses ETV1 (Homo sapiens, UniProt P50549 1-477). The note with it: protein: recombinant; tags: N-terminal GST; dsDNA, one strand shown. An outline of the steps: as §1
A further assay addresses T6, ERF (Homo sapiens, UniProt P50548 1-548).
T6 sequence: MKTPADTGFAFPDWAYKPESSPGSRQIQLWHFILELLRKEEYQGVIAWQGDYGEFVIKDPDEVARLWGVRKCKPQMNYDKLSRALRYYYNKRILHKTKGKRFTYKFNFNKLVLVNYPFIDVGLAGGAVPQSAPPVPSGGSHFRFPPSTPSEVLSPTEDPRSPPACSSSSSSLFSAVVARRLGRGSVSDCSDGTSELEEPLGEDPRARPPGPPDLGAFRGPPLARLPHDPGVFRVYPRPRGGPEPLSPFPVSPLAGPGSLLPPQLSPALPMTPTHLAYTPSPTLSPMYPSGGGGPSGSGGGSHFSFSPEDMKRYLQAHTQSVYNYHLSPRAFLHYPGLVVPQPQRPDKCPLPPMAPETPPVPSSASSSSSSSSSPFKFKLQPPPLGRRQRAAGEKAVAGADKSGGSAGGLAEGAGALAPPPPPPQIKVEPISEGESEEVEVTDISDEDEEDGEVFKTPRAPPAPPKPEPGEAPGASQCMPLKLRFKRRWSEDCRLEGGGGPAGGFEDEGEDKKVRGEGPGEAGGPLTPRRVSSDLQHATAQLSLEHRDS
Conditions: protein: recombinant; tags: N-terminal GST; dsDNA, one strand shown. The gist of the method:
as §1

Another assay has as its target T7, ETV3L (Homo sapiens, UniProt Q6ZN32 1-361).
T7 sequence: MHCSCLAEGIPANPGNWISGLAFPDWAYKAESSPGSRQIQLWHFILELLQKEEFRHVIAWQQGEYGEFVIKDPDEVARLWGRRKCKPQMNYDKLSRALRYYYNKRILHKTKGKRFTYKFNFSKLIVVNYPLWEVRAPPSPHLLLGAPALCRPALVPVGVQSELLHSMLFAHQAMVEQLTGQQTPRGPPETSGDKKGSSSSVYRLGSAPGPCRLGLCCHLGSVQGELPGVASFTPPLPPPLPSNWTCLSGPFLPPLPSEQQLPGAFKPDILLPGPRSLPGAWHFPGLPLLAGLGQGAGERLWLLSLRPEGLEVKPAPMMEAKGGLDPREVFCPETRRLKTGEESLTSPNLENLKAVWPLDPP
Conditions: protein: recombinant; tags: N-terminal GST; dsDNA, one strand shown. The gist of the method:
as §1

In the next assay the target is T8, ETS2 (Homo sapiens, UniProt P15036 1-469).
T8 sequence: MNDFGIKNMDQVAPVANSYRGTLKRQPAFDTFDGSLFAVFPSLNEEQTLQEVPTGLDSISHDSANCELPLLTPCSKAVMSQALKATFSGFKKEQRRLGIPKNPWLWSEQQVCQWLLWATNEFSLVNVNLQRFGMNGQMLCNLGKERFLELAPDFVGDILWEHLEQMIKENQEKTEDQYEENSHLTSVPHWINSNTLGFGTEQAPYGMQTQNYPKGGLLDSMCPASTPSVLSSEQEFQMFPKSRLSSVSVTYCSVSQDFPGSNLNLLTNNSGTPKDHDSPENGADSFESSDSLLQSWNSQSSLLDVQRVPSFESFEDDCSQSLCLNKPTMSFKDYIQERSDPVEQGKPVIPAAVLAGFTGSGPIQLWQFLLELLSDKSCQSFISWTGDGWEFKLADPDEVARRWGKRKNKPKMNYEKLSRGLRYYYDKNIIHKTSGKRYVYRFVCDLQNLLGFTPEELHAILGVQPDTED
Conditions: protein: recombinant; tags: N-terminal GST; dsDNA, one strand shown. An outline of the steps:
as §1

In a further assay the target is T9, SPDEF (Homo sapiens, UniProt O95238 1-335).
T9 sequence: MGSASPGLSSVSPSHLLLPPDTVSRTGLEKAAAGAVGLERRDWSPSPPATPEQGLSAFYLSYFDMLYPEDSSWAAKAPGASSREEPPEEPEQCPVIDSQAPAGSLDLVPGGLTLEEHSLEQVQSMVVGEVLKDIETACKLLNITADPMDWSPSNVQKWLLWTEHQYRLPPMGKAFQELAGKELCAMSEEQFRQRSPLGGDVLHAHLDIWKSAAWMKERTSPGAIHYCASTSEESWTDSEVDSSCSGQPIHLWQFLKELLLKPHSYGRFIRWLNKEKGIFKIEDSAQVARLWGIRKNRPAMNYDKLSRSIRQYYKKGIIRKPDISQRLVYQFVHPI
Conditions: protein: recombinant; tags: N-terminal GST; dsDNA, one strand shown. The gist of the method:
as §1

A further assay deals with T10, ETV7 (Homo sapiens, UniProt Q9Y603 1-341).
T10 sequence: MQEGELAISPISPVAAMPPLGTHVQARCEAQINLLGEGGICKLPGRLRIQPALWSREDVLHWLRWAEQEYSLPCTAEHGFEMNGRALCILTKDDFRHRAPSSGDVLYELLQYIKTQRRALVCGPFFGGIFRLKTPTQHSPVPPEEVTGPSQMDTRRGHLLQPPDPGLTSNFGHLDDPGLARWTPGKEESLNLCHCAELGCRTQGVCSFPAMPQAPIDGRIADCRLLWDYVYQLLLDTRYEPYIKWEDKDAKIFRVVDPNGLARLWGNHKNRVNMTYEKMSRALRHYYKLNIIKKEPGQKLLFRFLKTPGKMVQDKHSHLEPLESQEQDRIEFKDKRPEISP
The note with it: protein: recombinant; tags: N-terminal GST; dsDNA, one strand shown. An outline of the steps: as §1

The next assay has as its target T11, ELF5 (Homo sapiens, UniProt Q9UKW6-2 1-255).
T11 sequence: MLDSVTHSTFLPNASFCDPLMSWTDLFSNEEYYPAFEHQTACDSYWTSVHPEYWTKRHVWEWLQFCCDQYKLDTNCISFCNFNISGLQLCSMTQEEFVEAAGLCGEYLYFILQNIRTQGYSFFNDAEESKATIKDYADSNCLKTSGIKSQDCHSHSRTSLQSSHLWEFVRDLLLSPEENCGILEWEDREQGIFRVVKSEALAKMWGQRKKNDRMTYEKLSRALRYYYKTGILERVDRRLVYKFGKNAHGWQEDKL
The note with it: protein: recombinant; tags: N-terminal GST; dsDNA, one strand shown. The gist of the method:
as §1

For a further assay, the target named is T12, ETV3 (Homo sapiens, UniProt P41162-2 1-143).
T12 sequence: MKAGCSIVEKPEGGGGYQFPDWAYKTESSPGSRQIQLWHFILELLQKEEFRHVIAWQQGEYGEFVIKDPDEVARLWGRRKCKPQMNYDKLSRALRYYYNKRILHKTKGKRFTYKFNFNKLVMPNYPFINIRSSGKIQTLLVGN
Conditions: protein: recombinant; tags: N-terminal GST; dsDNA, one strand shown. The gist of the method: as §1

The next assay deals with ETV6 (Homo sapiens, UniProt P41212 1-452). Conditions: protein: recombinant; tags: N-terminal GST; dsDNA, one strand shown. The gist of the method: as §1
Sequence of ETV6 (P41212 whole entry): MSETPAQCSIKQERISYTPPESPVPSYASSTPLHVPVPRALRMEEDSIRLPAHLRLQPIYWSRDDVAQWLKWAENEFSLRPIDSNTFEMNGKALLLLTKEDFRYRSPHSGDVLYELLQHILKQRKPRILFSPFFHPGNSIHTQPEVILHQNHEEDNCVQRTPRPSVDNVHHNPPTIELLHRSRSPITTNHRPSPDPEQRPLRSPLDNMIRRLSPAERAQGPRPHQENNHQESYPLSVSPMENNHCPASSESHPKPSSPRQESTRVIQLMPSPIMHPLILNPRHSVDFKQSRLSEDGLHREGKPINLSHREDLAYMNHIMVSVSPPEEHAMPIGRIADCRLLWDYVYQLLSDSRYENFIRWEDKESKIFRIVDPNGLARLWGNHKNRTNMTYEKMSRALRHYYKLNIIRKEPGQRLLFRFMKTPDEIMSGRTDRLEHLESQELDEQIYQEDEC

Sequence of CRX (O43186 whole entry): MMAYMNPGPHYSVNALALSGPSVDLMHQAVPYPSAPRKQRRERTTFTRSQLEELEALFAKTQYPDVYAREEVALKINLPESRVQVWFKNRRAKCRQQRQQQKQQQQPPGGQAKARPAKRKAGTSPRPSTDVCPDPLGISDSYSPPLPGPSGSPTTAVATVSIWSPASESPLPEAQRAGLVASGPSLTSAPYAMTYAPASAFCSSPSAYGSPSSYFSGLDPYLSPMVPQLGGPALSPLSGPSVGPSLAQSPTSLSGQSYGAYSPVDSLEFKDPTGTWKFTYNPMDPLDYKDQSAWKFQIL
Sequence of ETV1 (P50549 whole entry): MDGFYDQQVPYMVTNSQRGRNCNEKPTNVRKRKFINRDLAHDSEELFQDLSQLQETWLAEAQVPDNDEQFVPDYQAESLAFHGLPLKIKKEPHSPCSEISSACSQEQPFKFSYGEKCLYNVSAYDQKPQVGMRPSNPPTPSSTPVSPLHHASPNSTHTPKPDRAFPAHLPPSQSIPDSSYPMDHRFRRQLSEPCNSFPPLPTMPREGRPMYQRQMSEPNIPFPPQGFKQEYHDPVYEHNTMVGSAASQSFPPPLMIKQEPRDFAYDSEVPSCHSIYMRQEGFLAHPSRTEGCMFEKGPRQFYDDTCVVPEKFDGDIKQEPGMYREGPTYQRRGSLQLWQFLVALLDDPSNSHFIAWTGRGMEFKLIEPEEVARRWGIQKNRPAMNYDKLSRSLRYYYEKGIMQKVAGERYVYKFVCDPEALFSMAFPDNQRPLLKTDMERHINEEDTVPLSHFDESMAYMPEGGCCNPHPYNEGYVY
Sequence of HSF1 (Q00613 whole entry): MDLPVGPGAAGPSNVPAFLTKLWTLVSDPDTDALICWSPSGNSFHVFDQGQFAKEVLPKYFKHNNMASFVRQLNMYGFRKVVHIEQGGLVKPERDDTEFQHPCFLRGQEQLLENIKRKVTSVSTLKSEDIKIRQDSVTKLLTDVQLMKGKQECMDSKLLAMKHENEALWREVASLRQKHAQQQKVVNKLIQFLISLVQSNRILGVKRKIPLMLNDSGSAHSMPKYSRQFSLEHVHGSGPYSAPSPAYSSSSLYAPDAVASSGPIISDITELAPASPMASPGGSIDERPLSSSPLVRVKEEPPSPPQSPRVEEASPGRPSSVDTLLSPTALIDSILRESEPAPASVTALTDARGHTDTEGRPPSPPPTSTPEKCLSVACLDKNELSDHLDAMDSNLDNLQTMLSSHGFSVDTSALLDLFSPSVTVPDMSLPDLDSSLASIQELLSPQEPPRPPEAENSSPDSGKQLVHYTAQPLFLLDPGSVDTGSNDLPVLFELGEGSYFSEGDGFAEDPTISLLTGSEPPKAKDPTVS

As to ATAACT, the binding signal is 1.22 fold enrichment (6-mer frequency, TF over GST control) with FEV; 1.29 fold enrichment (6-mer frequency, TF over GST control) in the assay with ETV5; 1.15 fold enrichment (6-mer frequency, TF over GST control) in the assay with HSF1; 1.28 fold enrichment (6-mer frequency, TF over GST control) with SPIC; 1.25 fold enrichment (6-mer frequency, TF over GST control) in the assay with ELF4; 1.22 fold enrichment (6-mer frequency, TF over GST control) with ELK4. Also, the binding signal in the assay with ETV2 is 1.39 fold enrichment (6-mer frequency, TF over GST control); in the assay with ELF3, 1.24 fold enrichment (6-mer frequency, TF over GST control); with CRX it was 1.29 fold enrichment (6-mer frequency, TF over GST control); with ETV1 it was 1.16 fold enrichment (6-mer frequency, TF over GST control); with ERF, 1.24 fold enrichment (6-mer frequency, TF over GST control); in the assay with ETV3L it was 1.22 fold enrichment (6-mer frequency, TF over GST control). Further, the binding signal with ETS2 was 1.27 fold enrichment (6-mer frequency, TF over GST control); in the assay with SPDEF, 1.18 fold enrichment (6-mer frequency, TF over GST control); in the assay with ETV7, 1.24 fold enrichment (6-mer frequency, TF over GST control); in the assay with ELF5 it was 1.29 fold enrichment (6-mer frequency, TF over GST control); with ETV3 it was 1.34 fold enrichment (6-mer frequency, TF over GST control); in the assay with ETV6 it was 1.27 fold enrichment (6-mer frequency, TF over GST control).
